This note sets out measurements from PubChem BioAssay (NCATS).

“And” between values parts separate entries of the source, which are not always exact repeats. Equal values may be shown once. A structure can be active in one record and inactive in another. The source made the active and inactive calls. Unless noted, the call rests on the fitted dose curve.

Assay [1] has as its target Estrogen receptor (Homo sapiens) (UniProt P03372). The assay is described as follows: qHTS assay for small molecule antagonists of estrogen receptor alpha signaling (AID 588513; active means well fitted curve in the direction sought with a large enough effect in the signal ratio, with a control signal flat, not every such curve was filed as active; inconclusive means small, poorly fitted or top-dose-only effect, or effect the other way, or a change in a side signal; inactive means no such curve, though single readings can be large or run the other way; the % refers to the signal ratio; further: potency means the concentration at half of the fitted maximal effect). To be noted: ER-alpha-UAS-bla HEK293, beta-lactamase ratio, antagonist mode; series mostly up to 76.9 µM. Summed up:
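Antagonist mode: inhibition of 0.5 nM 17-beta-estradiol-driven beta-lactamase reporter in HEK 293 ER-alpha-UAS-bla cells, 18 h at 37C, CCF4 readout after 2 h at RT. Normalised to estradiol and DMSO; titration fitted to Hill.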
For orientation: qHTS replaces the single test concentration by a dilution series.

Assay [2] concerns the target Bile acid receptor (Homo sapiens) (UniProt Q96RI1). The assay is described as follows: qHTS assay for small molecule agonists of farnesoid X receptor signaling (AID 588527).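 Further: 0% = vehicle basal and 100% = reference agonist.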 Conditions: HEK293T FXR-UAS-bla, beta-lactamase ratio, 16 h; stronger effect = higher value. In short, it runs like this: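 Quantitative HTS used FXR-UAS-bla HEK293T cells with 16 h compound incubation at 37 C. EC50 values came from concentration-response curves normalized to chenodeoxycholic acid.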

Assay [3] addresses Glucocorticoid receptor (Homo sapiens) (UniProt P04150). Nature of the assay: qHTS assay for small molecule agonists of glucocorticoid receptor signaling (AID 588532; active means well fitted curve in the direction sought with a large enough effect in the signal ratio, with a control signal flat; inconclusive means small, poorly fitted or top-dose-only effect, or a change in a side signal; inactive means no such curve, though single readings can be large or run the other way; the % refers to the signal ratio;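 further: 100% = dexamethasone at 0.1 µM and 0% = DMSO only wells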). To be noted: HeLa MMTV-bla, beta-lactamase ratio, agonist, 18 h; stronger effect = higher value; percent of dexamethasone control, DMSO zero. Summed up: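 MMTV-bla HeLa, beta-lactamase reporter; medium with 1% charcoal/dextran-stripped FBS; cpds up to 92 uM, 18 h, 37 C; CCF4 readout 460/530 nm; Hill fit → EC50, efficacy vs 0.1 uM dexamethasone = 100%.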

For assay [4] the target is unchanged. The assay is described as follows: qHTS assay for small molecule antagonists of glucocorticoid receptor signaling (AID 588533; active means well fitted inhibition curve with a large enough effect in the signal ratio, with a control signal flat, not every such curve was filed as active; inconclusive means small, poorly fitted or top-dose-only effect, or effect the other way, or a change in a side signal; the % refers to the signal ratio;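 further: cells stimulated with 2 nM dexamethasone as agonist; on the % scale 0 is the no-effect control and ±100 the full control effect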). Conditions: HeLa MMTV-bla, GRE beta-lactamase ratio, antagonist mode, 18 h; series mostly up to 76.8 µM. In short, it runs like this:
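Antagonist-mode qHTS: compound titrations added to GRE-bla HeLa cells, then dexamethasone 2 nM final; 18 h, 37 C. CCF4 FRET fluorescence normalized to dexamethasone and DMSO; IC50 from Hill fit.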

In assay [5] the target is Peroxisome proliferator-activated receptor delta (Homo sapiens) (UniProt Q03181). The assay is described as follows: qHTS assay for small molecule agonists of peroxisome proliferator-activated receptor delta signaling (AID 588534).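 Further: 0% = DMSO basal wells and 100% = positive control agonist at 10 µM.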 Conditions: HEK293T PPARdelta-UAS-bla, beta-lactamase ratio, 18 h; series mostly up to 76.7 µM. In short, it runs like this:
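Reporter cells were plated and held 5 hrs at 37 C before compounds were added. After 18 hrs at 37 C, CCF4 dye was loaded for 2 hrs at RT and fluorescence measured.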

For assay [6], the target named is Peroxisome proliferator-activated receptor gamma (Homo sapiens) (UniProt P37231). Nature of the assay: qHTS assay for small molecule agonists of peroxisome proliferator-activated receptor gamma signaling (AID 588536; active means well fitted curve in the direction sought with a large enough effect in the signal ratio, with a control signal flat, not every such curve was filed as active; inconclusive means small, poorly fitted or top-dose-only effect, or effect the other way, or a change in a side signal; inactive means no such curve, though single readings can be large or run the other way; the % refers to the signal ratio). Conditions: HEK293 PPARg-UAS-bla, beta-lactamase ratio, 16 h, percent of rosiglitazone response, DMSO as zero; series mostly up to 76.7 µM. In short, it runs like this: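 HEK293 UAS-bla reporter line, 1% charcoal/dextran FBS; titration, 16 h, 37 C; CCF4 loading 2 h RT; fluorescence 460/530 nm. Normalized to rosiglitazone 2 uM = 100%, DMSO = 0%.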
Peroxisome proliferator-activated receptor gamma (Homo sapiens), sequence (P37231 whole entry, looked up): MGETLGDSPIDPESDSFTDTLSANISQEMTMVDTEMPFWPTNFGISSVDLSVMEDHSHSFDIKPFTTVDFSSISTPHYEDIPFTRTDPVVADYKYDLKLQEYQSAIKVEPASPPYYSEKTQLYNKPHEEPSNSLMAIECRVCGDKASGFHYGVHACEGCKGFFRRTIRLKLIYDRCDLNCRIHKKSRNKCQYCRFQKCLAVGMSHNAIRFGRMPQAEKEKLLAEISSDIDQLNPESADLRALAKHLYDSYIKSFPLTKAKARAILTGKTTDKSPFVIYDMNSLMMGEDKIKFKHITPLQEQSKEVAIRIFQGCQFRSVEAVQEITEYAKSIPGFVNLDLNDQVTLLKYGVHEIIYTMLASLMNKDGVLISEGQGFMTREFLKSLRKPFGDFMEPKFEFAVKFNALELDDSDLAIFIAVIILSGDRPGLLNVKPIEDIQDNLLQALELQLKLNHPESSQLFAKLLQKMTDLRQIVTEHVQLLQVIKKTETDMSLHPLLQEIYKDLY

Assay [7] can be described thus: qHTS assay for small molecule antagonists of peroxisome proliferator-activated receptor delta signaling (AID 588535).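 Further: cells co-treated with a PPAR-delta agonist as stimulator during compound exposure.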 To be noted: HEK293T PPARd-UAS-bla, beta-lactamase FRET ratio, 18 h; 460 nm channel. Summed up: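 GeneBLAzer PPAR-delta-UAS-bla HEK293T cells in medium with 2% charcoal/dextran FBS were preincubated 5 hrs at 37 C, then given compounds, incubated 18 hrs at 37 C, and read by CCF4 beta-lactamase fluorescence; IC50 from Hill fits.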

The target of assay [8] is Androgen receptor (Homo sapiens) (UniProt P10275). The assay is described as follows: qHTS assay for small molecule agonists of androgen receptor signaling (AID 588515; active means well fitted curve in the direction sought with a large enough effect in the signal ratio, with a control signal flat; inconclusive means small, poorly fitted or top-dose-only effect, or effect the other way, or a change in a side signal; inactive means no such curve, though single readings can be large or run the other way; the % refers to the signal ratio; further: on the % scale 0 is the no-effect control and ±100 the full control effect). Conditions: AR-UAS-bla HEK293, beta-lactamase ratio, agonist 16 h; stronger effect = higher value. Summed up:
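EC50 and efficacy came from Hill fits of titrations (up to 92 uM) normalized to 30 nM R1881 as 100% and DMSO as 0%. Compound exposure was 16 h at 37 C on AR-UAS-bla HEK293 cells, with a 405/460/530 nm CCF4 fluorescence read.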

Assay [9] shares this target. The assay is described as follows: qHTS assay for small molecule antagonists of androgen receptor signaling (AID 588516; active means well fitted curve in the direction sought with a large enough effect in the signal ratio, with a control signal flat, not every such curve was filed as active; inconclusive means small, poorly fitted or top-dose-only effect, or effect the other way, or a change in a side signal; inactive means no such curve, though single readings can be large or run the other way; the % refers to the signal ratio; further: on the % scale 0 is the no-effect control and ±100 the full control effect). To be noted: AR-UAS-bla HEK293, beta-lactamase ratio, antagonist mode, 16 h; series mostly up to 76.8 µM. Summed up:
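Antagonist mode: inhibition of R1881-stimulated (10 nM final) bla reporter in GeneBLAzer AR HEK 293 cells, 16 h at 37C, compounds titrated. IC50 and efficacy from Hill-equation fits of 405/460–530 nm FRET ratios.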

Assay [10] deals with Bile acid receptor (Homo sapiens) (UniProt Q96RI1). Nature of the assay: qHTS assay for small molecule antagonists of farnesoid X receptor signaling (AID 588526). Further: potency means the concentration at half of the fitted maximal effect. To be noted: HEK293T FXR-UAS-bla, beta-lactamase ratio, antagonist mode; series mostly up to 76.7 µM. Summed up:
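Concentration-response titrations were fitted to the Hill equation for half-maximal inhibition and maximal response, with data normalised to 50 uM chenodeoxycholic acid and DMSO control wells. Cells: FXR-UAS-bla HEK293T, dialyzed FBS.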

Bile acid receptor (Homo sapiens), sequence (Q96RI1 whole entry, looked up): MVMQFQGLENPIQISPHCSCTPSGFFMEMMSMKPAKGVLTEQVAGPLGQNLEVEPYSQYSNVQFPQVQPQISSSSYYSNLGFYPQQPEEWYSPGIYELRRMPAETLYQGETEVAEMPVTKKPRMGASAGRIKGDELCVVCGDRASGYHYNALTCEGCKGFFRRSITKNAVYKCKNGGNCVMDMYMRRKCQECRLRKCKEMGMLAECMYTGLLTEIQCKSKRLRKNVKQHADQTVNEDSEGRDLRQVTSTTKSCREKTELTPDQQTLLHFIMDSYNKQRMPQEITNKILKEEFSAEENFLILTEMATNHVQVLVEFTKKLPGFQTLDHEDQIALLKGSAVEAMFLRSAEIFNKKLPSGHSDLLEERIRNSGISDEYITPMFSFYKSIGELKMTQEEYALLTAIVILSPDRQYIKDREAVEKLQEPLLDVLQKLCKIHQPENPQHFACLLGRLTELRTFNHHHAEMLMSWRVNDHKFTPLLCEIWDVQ
Androgen receptor (Homo sapiens), sequence (P10275 whole entry, looked up): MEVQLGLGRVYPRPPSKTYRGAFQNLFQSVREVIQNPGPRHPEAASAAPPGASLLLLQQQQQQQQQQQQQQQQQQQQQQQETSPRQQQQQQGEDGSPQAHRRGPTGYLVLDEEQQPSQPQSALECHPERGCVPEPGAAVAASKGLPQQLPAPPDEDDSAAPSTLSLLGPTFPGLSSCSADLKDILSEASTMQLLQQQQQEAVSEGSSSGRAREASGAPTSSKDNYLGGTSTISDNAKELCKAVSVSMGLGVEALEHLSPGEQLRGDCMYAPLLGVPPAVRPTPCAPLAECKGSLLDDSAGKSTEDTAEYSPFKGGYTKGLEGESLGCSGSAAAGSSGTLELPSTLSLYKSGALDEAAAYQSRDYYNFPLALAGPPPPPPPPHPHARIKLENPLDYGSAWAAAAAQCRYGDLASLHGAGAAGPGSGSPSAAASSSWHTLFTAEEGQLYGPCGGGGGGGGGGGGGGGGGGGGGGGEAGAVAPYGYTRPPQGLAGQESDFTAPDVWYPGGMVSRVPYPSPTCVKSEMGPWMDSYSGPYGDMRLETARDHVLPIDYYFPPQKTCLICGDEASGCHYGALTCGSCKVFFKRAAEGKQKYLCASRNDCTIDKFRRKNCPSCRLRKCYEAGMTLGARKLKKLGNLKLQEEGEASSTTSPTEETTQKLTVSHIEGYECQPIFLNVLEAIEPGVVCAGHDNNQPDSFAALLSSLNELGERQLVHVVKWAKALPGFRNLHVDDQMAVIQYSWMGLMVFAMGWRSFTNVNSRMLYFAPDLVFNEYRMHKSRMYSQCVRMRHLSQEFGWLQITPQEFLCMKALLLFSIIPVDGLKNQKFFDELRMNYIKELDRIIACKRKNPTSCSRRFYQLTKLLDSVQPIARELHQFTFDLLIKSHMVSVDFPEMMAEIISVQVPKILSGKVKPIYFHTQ
Glucocorticoid receptor (Homo sapiens), sequence (P04150 whole entry, looked up): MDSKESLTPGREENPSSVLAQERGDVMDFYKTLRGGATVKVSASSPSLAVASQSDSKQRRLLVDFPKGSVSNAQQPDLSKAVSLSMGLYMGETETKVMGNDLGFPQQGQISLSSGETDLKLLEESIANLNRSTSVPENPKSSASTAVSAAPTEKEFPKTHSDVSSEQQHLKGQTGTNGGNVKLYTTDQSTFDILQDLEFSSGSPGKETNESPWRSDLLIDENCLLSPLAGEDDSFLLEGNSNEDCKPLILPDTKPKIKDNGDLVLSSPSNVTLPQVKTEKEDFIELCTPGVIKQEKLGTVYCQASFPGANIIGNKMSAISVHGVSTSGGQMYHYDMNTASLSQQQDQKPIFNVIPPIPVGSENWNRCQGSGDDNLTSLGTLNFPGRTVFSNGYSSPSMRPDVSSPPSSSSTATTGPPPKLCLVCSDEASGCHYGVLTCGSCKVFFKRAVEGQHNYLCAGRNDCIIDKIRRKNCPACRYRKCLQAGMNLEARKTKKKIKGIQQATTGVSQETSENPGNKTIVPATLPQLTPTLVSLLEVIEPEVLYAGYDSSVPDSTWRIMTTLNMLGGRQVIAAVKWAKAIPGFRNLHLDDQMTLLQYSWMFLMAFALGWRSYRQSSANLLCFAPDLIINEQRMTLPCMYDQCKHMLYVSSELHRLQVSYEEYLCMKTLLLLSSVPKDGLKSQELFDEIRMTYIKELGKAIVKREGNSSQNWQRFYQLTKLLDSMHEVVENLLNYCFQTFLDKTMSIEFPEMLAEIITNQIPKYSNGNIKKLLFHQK
Estrogen receptor (Homo sapiens), sequence (P03372 whole entry, looked up): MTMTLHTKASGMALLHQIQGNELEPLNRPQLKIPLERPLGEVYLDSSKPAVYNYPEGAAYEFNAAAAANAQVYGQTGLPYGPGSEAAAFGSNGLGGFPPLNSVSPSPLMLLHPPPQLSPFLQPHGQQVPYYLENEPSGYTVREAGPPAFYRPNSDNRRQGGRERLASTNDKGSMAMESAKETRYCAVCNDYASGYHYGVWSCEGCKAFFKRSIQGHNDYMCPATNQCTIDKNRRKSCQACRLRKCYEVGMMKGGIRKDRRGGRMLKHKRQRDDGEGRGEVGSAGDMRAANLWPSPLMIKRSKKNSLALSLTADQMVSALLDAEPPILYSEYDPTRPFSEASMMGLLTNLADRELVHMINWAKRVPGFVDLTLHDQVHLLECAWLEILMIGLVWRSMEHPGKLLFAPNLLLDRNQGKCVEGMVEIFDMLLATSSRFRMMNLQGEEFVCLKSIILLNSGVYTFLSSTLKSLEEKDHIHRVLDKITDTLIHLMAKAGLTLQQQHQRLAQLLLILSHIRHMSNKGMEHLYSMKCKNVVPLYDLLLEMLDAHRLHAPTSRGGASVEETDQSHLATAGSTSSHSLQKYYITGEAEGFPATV
Peroxisome proliferator-activated receptor delta (Homo sapiens), sequence (Q03181 whole entry, looked up): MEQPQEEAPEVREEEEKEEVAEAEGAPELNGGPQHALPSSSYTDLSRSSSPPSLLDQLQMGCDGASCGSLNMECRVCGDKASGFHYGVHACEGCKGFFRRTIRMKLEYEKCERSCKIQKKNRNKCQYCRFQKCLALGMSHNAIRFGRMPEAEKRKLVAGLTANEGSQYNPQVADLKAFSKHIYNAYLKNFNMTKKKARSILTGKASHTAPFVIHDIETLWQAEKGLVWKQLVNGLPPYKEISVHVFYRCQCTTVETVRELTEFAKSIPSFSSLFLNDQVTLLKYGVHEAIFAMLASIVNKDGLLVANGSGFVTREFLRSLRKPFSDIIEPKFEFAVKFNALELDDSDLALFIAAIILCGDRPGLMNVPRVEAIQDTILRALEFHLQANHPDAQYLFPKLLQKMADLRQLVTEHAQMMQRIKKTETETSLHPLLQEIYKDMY

Regarding `NNC(N)=O`, the Potency result in assay [1] and in assay [4] was “inactive” each time. The activation in [2] is -1.54% (inactive); in [3], -1.3% (inactive). Moreover, the outcome in assay [5] and in assay [6] was inactive.

As for `CCOC(=O)c1ccccc1C(=O)OCC`, the Potency entry in [1] and in assay [4] was “inactive” each time. Moreover, the activation in assay [3] is -2.44% (inactive) and -3.91% (inactive). Also, the outcome in assay [5] and in [6] was inactive. Moreover, the max response in assay [7] was 24.2% and 33.2%.

For `O=c1[nH]c(=O)n(Cl)c(=O)n1Cl`, the activation in assay [3] was 26.8% (inactive). Moreover, the Potency entry in [4] was “inactive”. For the same compound, the outcome in assay [6] was inactive.

With `C[C@H]1CCC[C@H](O)CCCCCc2cc(O)cc(O)c2C(=O)O1`, the activation in assay [3] was 9.28% (inactive). Also, in [6], the result was inactive.

In the case of `O=[N+]([O-])C(Br)(CO)CO`, the values for the activation in assay [8] and in assay [2] were -2.08% (inactive) and 2.54% (inactive), respectively. The result in assay [9], in [5] and in assay [6] was inactive. The Potency entry in assay [10] is “inactive”. The max response in assay [7] was -53.3%.

Take `CC(C)CCON=O`: the activation in assay [3] was -2.48% (inactive). Also, in assay [4], the Potency entry is “inactive”. For the same compound, the result in assay [5] and in [6] was inactive. Moreover, in assay [7], the max response was 8.58%.

Consider `O=C1C=CC(=O)C=C1`, for which the result in assay [6] was inactive.

For the compound `Clc1ccccc1Cl`, the Potency result in [10] and in assay [4] was “inactive” in each case. In addition, the activation was -2.33% (inactive) in assay [2] and 2.7% (inactive) in assay [3]. Moreover, the outcome in [5] and in assay [6] was inactive. For the same compound, the max response in [7] stood at 4.84%.

Take `O=C1C2CC=CCC2C(=O)N1SC(Cl)(Cl)Cl` (stereo unspecified): the Potency in assay [1] is 12.6 µM [inconclusive] (active) and 10 µM [inconclusive] (active) and inactive. Besides, the outcome in assay [5] and in assay [6] was inactive. The max response in assay [7] worked out at 55.5%.

As for `O=C(NCNC(=O)NC1C(=O)NC(=O)N1CO)NC1C(=O)NC(=O)N1CO` (stereo unspecified), the activation in assay [8] is 0.237% (inactive); in assay [2], 1.1% (inactive); in [3] it was -2.2% (inactive). Moreover, the Potency result in assay [10] and in assay [4] was “inactive” each time. Besides, the outcome in assay [5] and in [6] was inactive. Besides, the max response in [7] was found to be 13.7%.

For the compound `O=Cc1ccco1`, the outcome in assay [5] was inactive.

As to `O=C(O)C(Cl)(Cl)Cl`, the outcome in assay [5] and in [6] was inactive. The max response in assay [7] is -10%.

In the case of `CC(C)(C)c1cc(O)ccc1O`, the Potency entry in assay [10] and in assay [4] was “inactive” each time. Moreover, the activation is 0.716% (inactive) and -1.49% (inactive) and 4.72% (inactive) in assay [2]; 4.46% (inactive) and 3.75% (inactive) and 5.49% (inactive) in assay [3]. For the same compound, the outcome in assay [5] was inactive. Also, in assay [7], the max response is 24.1%.

Take `O=C(O)c1cc[c]([Hg][Cl])cc1`: the Potency result in [10] and in assay [4] was “inactive” each time. In addition, the activation in assay [2] was 1.46% (inactive); in [3], 5.77% (inactive).

Take `COC1=CC(=O)O[C@@H](/C=C/c2ccccc2)C1`: the Potency result in [10] and in assay [4] was “inactive” each time. For the same compound, the activation in assay [2] was -0.876% (inactive); in assay [3], -2.27% (inactive). Also, the outcome in assay [6] was inactive.

Turning to `COCC(C)N(C(=O)CCl)c1c(C)csc1C` (stereo unspecified), the Potency entry in assay [10] and in assay [4] was “inactive” each time. Moreover, the activation in [2] was 0.208% (inactive); in assay [3], -2.08% (inactive). Moreover, the outcome in [5] was inactive.

On to `CCCCCl`, for which the Potency result in [10] and in assay [4] was “inactive” throughout. Moreover, the activation in assay [2] was 1.93% (inactive); in assay [3], 5.23% (inactive). Moreover, the outcome in [5] and in [6] was inactive. For the same compound, the max response in assay [7] worked out at 7.66%.

In the case of `O=C1C[C@@H]2OCC=C3CN4CC[C@]56c7ccccc7N1[C@H]5[C@H]2[C@H]3C[C@H]46`, the result in assay [6] was inactive.

For the compound `CCCSP(=O)(OCC)SCCC`, the activation was -4.11% (inactive) in [8] and 2.76% (inactive) in assay [2]. Further, the Potency result in assay [10] and in [4] was “inactive” each time. Besides, in assay [6], the outcome was inactive.

With `C[CH2][Hg][S]c1ccccc1C(=O)O`, the Potency in [10] is 8.91 µM (active).

`ClC1C(Cl)C(Cl)C(Cl)C(Cl)C1Cl` (stereo unspecified): the Potency entry in assay [10] is “inactive”. Moreover, in assay [2], the activation is 1.57% (inactive) [middle of 4 runs]. Moreover, the result in assay [5] and in assay [6] was inactive.

As for `Oc1cc(Cl)c(Cl)cc1Cl`, in [6], the result was inactive.

Turning to `COc1ccc2c(c1OC)C(=O)OC2C1c2cc3c(cc2CCN1C)OCO3` (stereo unspecified), the activation in assay [8] was -2.23% (inactive). For the same compound, the outcome in assay [9], in [5] and in [6] was inactive.
